Source: PubChem BioAssay (Tox21)
Results filed as inconclusive are left out. A number with no mark means an inactive call. Active and inactive are the calls of the source. The call rests on the fitted dose curve.

Experiment: p53 small molecule agonists, cell-based qHTS assay with rat liver microsomes (AID 1963578)
Conditions: HCT-116 p53RE-bla, beta-lactamase ratio, 16 h; series mostly up to 66 µM; activation: at the top concentration
Source text: U.S. Tox21 Program National Center for Advancing Translational Sciences [NCATS] Division of Preclinical Innovation [DPI] U.S. Environmental Protection Agency [EPA] National Institutes of Environmental Health Sciences [NIEHS] National Toxicology Program [NTP] U.S. Food and Drug Administration [FDA] Tox21 Assay Overview: p53, a tumor suppressor protein, is activated following cellular insult, including DNA damage and other cellular stresses. The activation of p53 regulates cell fate by inducing DNA repair, cell cycle arrest, apoptosis, or cellular senescence. The activation of p53, therefore, is a good indicator of DNA damage and other cellular stresses. […] The activation of the reporter gene under culture conditions can be detected by fluorescence intensity. This cell line was used to screen the Tox21 10K compound library in the condition of presence of rat liver microsomes and to identify agonists that activate the p53 signaling pathway after in vitro metabolic activation (Ooka et al., Archive of Toxicology 96:1975-1987, 2022).
Tox21 Assay Protocol Summary: The p53RE-bla cells were dispensed at 4,000cells/3ul/well in 1536-well black-clear bottom plates. After the assay plates were incubated at 37 C, 5% CO2 incubator for 5 hours, 23 nL of compounds dissolved in DMSO, positive controls or DMSO only was transferred to the assay plate. Following compound addition, 3 uL of rat liver microsomes (Molecular Toxicology, Boone, NC) at final concentration of 0.5 mg/mL and 1uL of Beta-Nicotinamide adenine dinucleotide 2-phosphate (NADPH) at final concentration of 0.5 mg/mL were transferred to the assay plate. The plates were incubated at 37 C for 16 hours. 1 uL of LiveBLAzer detection mixture was added to each well and the plates were incubated at room temperature in the dark for 2 h.
On the % scale 0 is the no-effect control and ±100 the full control effect.

SMILES | activation | Potency
Clc1ccc2c(Cl)ccnc2c1 | 0.462% | 
COC(OC)OC | 0.167% | 
Nc1c(NC/C=C\COc2cc(CN3CCCCC3)ccn2)c(=O)c1=O | 0.229% [at 13.6 µM] | 
O=C1c2c(O)ccc(Nc3ccc(CCO)cc3)c2C(=O)c2c([N+](=O)[O-])ccc(O)c21 | -4.07% | 
CC(C)(C)C(=O)C(Oc1ccc(Cl)cc1)n1ccnc1 (stereo not given) | 1.86% [at 30.3 µM] | 
CCCCCC=O |  | inactive
O=S(=O)(O)c1cc(O)c(O)c(S(=O)(=O)O)c1 | -1.99% | 
O=c1cccc[nH]1 | -0.658% | 
O=c1[nH]c(=O)n([C@H]2CCCO2)cc1F |  | inactive
C[C@H]1C[C@@H](O)CC(C)(C)C1 | 0.186% | 
CN(C)CCOC(c1ccc(Cl)cc1)c1ccccn1 (stereo not given) | -2.29% [at 30.3 µM] | 
C/C=C(\C)C(=O)OCc1ccccc1 | 0.186% | 
CC(C)=C1CC[C@@H](C)CC1=O | -0.297% | 
C1CCC2OC2C1 (stereo not given) | 0.538% | 
O=C(O)c1ccccc1OP(=O)(O)O | -0.53% [at 30.3 µM] | 
C=CC(=O)CC | 0.52% | 
CCN1C(=O)c2ccccc2C1Nc1ccc(OCCN2CCCCC2)cc1 (stereo not given) | -2.09% [at 30.3 µM] | 
[Cl][In]([Cl])[Cl] |  | inactive
CC[C@]12CCCN3CCc4c(n(c5ccccc45)[C@@](O)(C(=O)OC)C1)[C@@H]32 |  | inactive
CCn1cc(C(=O)O)c(=O)c2cc3c(cc21)OCO3 |  | inactive

SMILES | activation | Potency
BrC1CCC(Br)C(Br)CCC(Br)C(Br)CCC1Br (stereo not given) |  | inactive
CC(C)C(=O)c1ccccc1 | -0.255% | 
CCN(CC)c1ccc(C=O)c(O)c1 | 2.58% | 
CC[C@H]1CN2CCc3cc(OC)c(OC)cc3[C@@H]2C[C@@H]1C[C@H]1NCCc2cc(OC)c(OC)cc21 |  | inactive
CC12CCC(C(=O)C1=O)C2(C)C (stereo not given) | -2.65% | 
Cc1cc(O)cc2c1O[C@](C)(CCC[C@H](C)CCC[C@H](C)CCCC(C)C)CC2 | -4.11% [at 30.3 µM] | 
C=CCc1cc(OC)c(O)c(C(=O)NCCO)c1 | -0.264% [at 30.3 µM] | 
CC(C)(C)OC(=O)c1cccc(N)c1 | -0.0621% | 
Nc1ncnc2c1ncn2Cc1c(F)cccc1Cl | -5.2% [at 30.3 µM] | 
CCOC(=O)CN1CCCC1=O | -0.466% [at 30.3 µM] | 
CCCCCCCCCCCCCCCC(=O)OC | 0.588% [at 13.6 µM] | 
Cc1ccc(S(=O)(=O)O)c(C)c1 | 0.649% | 
CCSC(=O)N(CC(C)C)CC(C)C | 0.521% | 
CC(C)(C)CC(C)(C)c1ccc(Nc2ccc(C(C)(C)CC(C)(C)C)cc2)cc1 | -0.0551% [at 5.99 µM] | 
O=C(O)C[C@H](NC(=O)OCc1ccccc1)C(=O)O | -3.26% | 
C=COCCOCCOCCOC=C | -2.46% | 
CC(C)CC(C)(O)C#CC(C)(O)CC(C)C (stereo not given) |  | inactive
CCCCC1CCC(O)CC1 (stereo not given) | 0.0932% | 
O=C(Cn1ccnc1[N+](=O)[O-])NCc1ccccc1 | -1.05% [at 30.3 µM] | 
CCc1cnc(C(=O)O)c(C(=O)O)c1 | -0.466% | 
